# PubChem BioAssay (EPA / NIEHS)
# The source made the active and inactive calls. How the source made its calls: active means hit-call score of the fitted dose curve at least 0.9, where 1 is the maximum; inactive means score below 0.9.
# Assay: ATG_GATA_CIS: Attagene CIS-FACTORIAL HepG2 Assay for human GATA Binding Protein (AID 2282944)
# Settings: HepG2 GATA cis-element reporter, Attagene multiplex mRNA; actives raise or lower the signal
# Procedure, shortened: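 Read-out: fluorescent reporter mRNA fragments resolved by capillary electrophoresis after RT-PCR. Human liver HepG2 cells carried transiently transfected cis-regulated reporter constructs; chemicals incubated 24 h; gain or loss of signal fitted relative to DMSO.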
Structure (SMILES),outcome,AC50
CCCCCCCCCCCC#N,inactive,–
O=C(NC(=O)c1c(F)cccc1F)Nc1ccc(Oc2ccc(C(F)(F)F)cc2Cl)cc1F,inactive,–
CC1CCCC1.[C-]#[O+].[C-]#[O+].[C-]#[O+].[Mn],inactive,–
CCCCNP(N)(N)=S,inactive,–
CC(=O)C=Cc1ccccc1,inactive,–
CCC(=O)c1ccc(Cl)cc1,inactive,–
Nc1ccccc1C(=O)Oc1ccc2ccccc2c1,–,143 µM (active)
C=CC(=O)OC,inactive,–
CC(C)CCCCCCCOC(=O)c1ccccc1C(=O)OCCCCCCCC(C)C,inactive,–
N#CCNCC#N,inactive,–
CN(C)N,inactive,–
CN1C[C@H](C(=O)N[C@]2(C)O[C@@]3(O)[C@@H]4CCCN4C(=O)[C@H](Cc4ccccc4)N3C2=O)C=C2c3cccc4[nH]cc(c34)C[C@H]21,inactive,–
O=[N+]([O-])C=Cc1ccccc1,–,22.1 µM (active)
Nc1ccc(Cl)c(Cl)c1,inactive,–
CCCCOP(=O)(O)OCCCC,inactive,–
O=C(O)CCl,inactive,–
CC(O)CN(CC(C)O)CC(C)O (configuration not stated),inactive,–
Nc1cc(Cl)cc(Cl)c1,inactive,–
O=[N+]([O-])c1ccc(Cl)cc1,inactive,–

Structure (SMILES),outcome,AC50
Cc1ccc(C)c2ccccc12,inactive,–
C=CCO,inactive,–
COC(=O)COc1ccc(Cl)cc1Cl,inactive,–
[CH3][Sn]([Cl])([Cl])[Cl],inactive,–
CC(=O)c1cc2c(cc1C)C(C)(C)C(C)CC2(C)C (configuration not stated),inactive,–
Nc1ccc(-c2ccc(N)c(N)c2)cc1N,inactive,–
c1cc(OCC2CO2)ccc1Cc1ccc(OCC2CO2)cc1 (configuration not stated),inactive,–
C=CC(=O)OCCCCOC(=O)C=C,inactive,–
c1ccc2c(c1)CCCC2,inactive,–
CCOC(=O)C1OC1(C)c1ccccc1 (configuration not stated),inactive,–
[Cl][Sb]([Cl])[Cl],inactive,–
COc1ncc(F)c2nc(S(=O)(=O)Nc3c(F)cccc3F)nn12,inactive,–
CC(C)[C@@H](C(=O)O[C@@H](C#N)c1cccc(Oc2ccccc2)c1)c1ccc(Cl)cc1,inactive,–
C[C@]12CC[C@H]3[C@@H](CC[C@@]45O[C@@H]4C(O)=C(C#N)C[C@]35C)[C@@H]1CC[C@@H]2O,inactive,–
O=[N+]([O-])c1cc([N+](=O)[O-])c2ccccc2c1,inactive,–
O=C(O)C(Br)Br,inactive,–
C=CC(=O)OCCO,inactive,–
CCCCCCCCCCCCCCCC[N+](C)(C)C,–,26.6 µM (active)
